Source: the supplement of paper PMC6555819

tested on: FXR:RXRa (NR concentration 270 nM, RXRa partner concentration 90 nM); assay: PBM binding z-score (relative to random genomic background probes); higher = stronger binding; sequences stand for … in GC…GCGATTGACAGCGTAGAATGAAGG
How it was run: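 Scanned fluorescence from custom Agilent 4×180K protein-binding microarrays was regression-normalized. Binding z-scores use random background probes as reference. Ligand-free nuclear receptor dimers were incubated on the arrays for 1 h and detected with antibodies against each partner (one per run).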

**Q.** For TCGAGTAGGTTAGGGGCATGCAGAATGGCGTCGA, which PBM binding z-score is on record?
**A.** 0.354

**Q.** TCATATAGGTGAAGGTGAAAGTCGAACGATATGA was tested. Which PBM binding z-score did it give?
**A.** 0.452

**Q.** Which PBM binding z-score does the source give for GCGACCGGGGCAAAGCAGGTTACCATAAGGTTGG here?
**A.** 0.264

**Q.** CAGACTGGGGCAAGGTTACCATAACGCACAGCCA was tested. Which PBM binding z-score did it give?
**A.** 0.535

**Q.** CCTAGTTGGTCTAGGTCACACACGCTATAGGTAC was tested. Which PBM binding z-score did it give?
**A.** 1.54

**Q.** Which PBM binding z-score does the source give for ATATGTAGGTTATCGGGTCATTCCGTTTGCGCAT here?
**A.** 3.08

**Q.** Which PBM binding z-score does the source give for CCTAACAGGCCAATCTGGGTCACTCAAGGCTTGA here?
**A.** 1.06

**Q.** Which PBM binding z-score does the source give for CCTAGCAGGCCAGGGTCACTCGAGCATTTCGCTT here?
**A.** 2.22

**Q.** CAAACTAGGTCGCGAAAGGTCAAAGTCGAATGAC was tested. Which PBM binding z-score did it give?
**A.** 6.26

**Q.** Which PBM binding z-score does the source give for ACTAGTTGGTCAGCCGAGGTCACACACAATTCGG here?
**A.** 3.43

**Q.** TCTTGTAGATCAATAGAGATTAAGAAAGTGCGCT was tested. Which PBM binding z-score did it give?
**A.** -0.285

**Q.** How did the PBM binding z-score turn out when ACTAGTTGGTCAGCTGAGGTCAGACACAATTCGG was run?
**A.** 2.41

**Q.** For AGAACGAGGGCACGCTGAGTTGATAGAAGAGTAG, which PBM binding z-score is on record?
**A.** 0.553

**Q.** ACTCGGAGGCCAAAGGTCAGAGCTACGCCAGTGA was tested. Which PBM binding z-score did it give?
**A.** 4.88

**Q.** Which PBM binding z-score does the source give for TATACAGCGTCAAAGGCCAGAGTACGAATGTCGA here?
**A.** -0.579

**Q.** Which PBM binding z-score does the source give for AGAACGAGGGCACGCTTAGTTGATAGCAGAGTAG here?
**A.** 0.731

**Q.** With GCTTACGGGTCAAAGCTTATAGCATGAATAGAAT as the sequence, how does the PBM binding z-score read?
**A.** 6.25

**Q.** TGTCAAAGTTCAAAGGTAACATAAGTATCCACAC was tested. Which PBM binding z-score did it give?
**A.** 7.47

**Q.** For AGTCAAAGTTCATCTAGGTACCGTAAGATATGCT, which PBM binding z-score is on record?
**A.** 6.55

**Q.** How did the PBM binding z-score turn out when CCTAGTTGGTCAAGGTCACACAAGCTATAGGTAC was run?
**A.** 4.29

**Q.** Which PBM binding z-score does the source give for ATATGTAGGTTATCGGGACATTCAGTTTGCGCAT here?
**A.** 0.568

**Q.** How did the PBM binding z-score turn out when CCTCACGGGTCAAGGTTATAGCACGGGTGGTACG was run?
**A.** 5.02

**Q.** With TCATATTGGTAAACAGGTGAAAGTCCGTAAGTTA as the sequence, how does the PBM binding z-score read?
**A.** 1.17

**Q.** For CTCGAAAGGTCGGTCGAGGTGAGTATACGGATAA, which PBM binding z-score is on record?
**A.** 2.43

**Q.** Which PBM binding z-score does the source give for CGTCCAAGGTCATAGGAGGTCAGTTAAGACAGAT here?
**A.** 7.74

**Q.** Which PBM binding z-score does the source give for GATACAGGGTCAGCTAGAGGCCAGAGTTTGGAAA here?
**A.** 4.24

**Q.** Which PBM binding z-score does the source give for GCTAGTTGGTCAGTAAAAGGTCACACATCGGTCG here?
**A.** 3.3

**Q.** For TCATATAGGTAAAAGGTGGAAGTCGGTGTGGTAA, which PBM binding z-score is on record?
**A.** 0.924

**Q.** Which PBM binding z-score does the source give for GCAGACAGGTGAAACGCAGGAAACTCAGGGTGGC here?
**A.** -0.517

**Q.** For CCTGCTAGATCAATGGTCAGCTAAAGCAGCTCGC, which PBM binding z-score is on record?
**A.** -0.932

**Q.** GTACCAGGGTGAATAGGTCGTTGATGAGTAGGCG was tested. Which PBM binding z-score did it give?
**A.** 0.645

**Q.** How did the PBM binding z-score turn out when TCATATAGGTCAATGCTAGGTGAAAGTCCGATCT was run?
**A.** 5.19

**Q.** GCTAGCTGGCCATTTGGGTCACTCAATGACGGGC was tested. Which PBM binding z-score did it give?
**A.** -0.265

**Q.** For TCATATAGGTAAACGTGAAAGTCGAACGATATGA, which PBM binding z-score is on record?
**A.** 0.211

**Q.** With CAAACTAGGTCAAAGGTCTAAGTCGAGCCAACCA as the sequence, how does the PBM binding z-score read?
**A.** 5.29

**Q.** Which PBM binding z-score does the source give for GCTTACGGGTCATAGGTTATAGCATGAATAGAAT here?
**A.** 5.98

**Q.** CAAACTAGGTCACGAAAGGTCAAAGACGAATGAC was tested. Which PBM binding z-score did it give?
**A.** 7.6

**Q.** For CGTCCCAGGTCAATGCTAGGTCAGTGAAAGCATT, which PBM binding z-score is on record?
**A.** 4.29

**Q.** How did the PBM binding z-score turn out when TCTCGGAGGACACGAACGGTCAGAGCTCGACATC was run?
**A.** 0.632

**Q.** Which PBM binding z-score does the source give for CCGACTGGGGCATAATGTTACCATAAGCCAGCCC here?
**A.** -0.414
